Source: PubChem BioAssay AID1304 (The Scripps Research Institute Molecular Screening Center, 2008)
In all, about 220,000 compounds went through this assay and about 800 (0.36%) were called active. This is one part of a sample in which actives are shown more often than they occur. Unmarked numbers belong to inactive results. No stated cut-off is given here; in the data, active means activation above about 33% (passing the limit was not always enough); inactive means the rest.

The compounds below were run against Neuropeptide Y receptor type 1 (Homo sapiens) (UniProt P25929) (assay: activation enhancers of human NPY-Y1 – cell-based, primary screen (AID 1304;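 further: cells stimulated with NPY at EC10 then isoproterenol at EC100; 0% = low agonist plus stimulus and 100% = saturating agonist plus stimulus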)). Conditions: NPY-Y1 expressing cells, potentiator/agonist activation; at 3.6 µM; stronger effect = higher value.
Sequence of Neuropeptide Y receptor type 1 (Homo sapiens) (P25929 whole entry, looked up): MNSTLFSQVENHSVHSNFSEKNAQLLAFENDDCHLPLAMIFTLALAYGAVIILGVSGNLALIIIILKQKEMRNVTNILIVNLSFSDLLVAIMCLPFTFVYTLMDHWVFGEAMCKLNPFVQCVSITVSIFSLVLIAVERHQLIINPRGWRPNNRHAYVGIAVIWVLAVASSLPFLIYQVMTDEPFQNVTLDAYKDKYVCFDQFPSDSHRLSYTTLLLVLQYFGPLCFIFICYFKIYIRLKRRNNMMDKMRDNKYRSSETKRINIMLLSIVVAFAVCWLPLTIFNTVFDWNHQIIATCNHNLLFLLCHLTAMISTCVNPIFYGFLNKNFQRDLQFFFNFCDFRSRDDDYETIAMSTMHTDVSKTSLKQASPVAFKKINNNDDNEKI

SMILES	activation
CCOP(=O)(OCC)C(NC(=O)c1ccc(OC)cc1)C(Cl)(Cl)Cl (stereo not given)	4.01%
Cc1nn(Cc2ccccc2Cl)c(Cl)c1C(=O)OC(C(=O)NC(N)=O)C(C)C (stereo not given)	49.5% (active)
CCN1CC2C3CCC(C)(O3)C2C1 (stereo not given)	11.9%
C/C=C/CC1(CC)C(=O)NC(=S)NC1=O	11.2%
CNC(=O)Nc1ccc(C(O)(C(=O)OC)C(F)(F)F)cc1 (stereo not given)	-6.66%
O=c1[nH]c(=O)n(Cc2ccccc2)c(O)c1/C=N/Nc1c(F)c(F)c(F)c(F)c1F	-7.15%
CC(=O)Cc1ccc(OC(C)C)cc1	8.4%
Cc1cccc(NC(=O)OC2CN3CCC2CC3)c1 (stereo not given)	11.8%
CCC1(C)CC(CCNCc2ccc(N(C)C)cc2)(c2ccc(F)cc2)CCO1 (stereo not given)	16.3%
CCOc1cccc(=NC2CCCCC2)c2c(C)[nH]c(C)c12	11.4%
CC1(C)Cc2c(C#N)c(N3CCNCC3)nc(-c3ccco3)c2CS1	59.2% (active)
CSc1nc2ccc(C)cc2c(=O)n1-c1cccnc1	1.29%
CSC1=NP(=S)(SC)N(C)c2nc3n(c21)CCC3 (stereo not given)	42.8% (active)
Fc1ccc(C2N3CCCN23)cc1 (stereo not given)	-11.3%
Cn1c(O)c(C(=Nc2ccc(F)cc2)c2ccccc2)c(=O)n(C)c1=O	-6.6%
